# NALP1 yeast inh = inhibitors of NALP1 inflammasome in yeast; S. cerevisiae NALP1/ASC/caspase-1 growth, X-gal OD620, 72 h; inhibition, % at 10 µM; 0.61% of 280,000 active; in the data active means inhibition mostly above about 24%, no sharp cut-off; inactive means mostly below about 32%
# tim10-1 inh = inhibits growth of tim10-1 mutant yeast; S. cerevisiae tim10-1 ts strain growth, BacTiter-Glo, 24 h; inhibition, % at 20 µM; 2.2% of 330,000 active; AID 463190;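 active means inhibition of at least 40%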;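 further: mutant grown at 25 °C; 0% = DMSO wells with yeast and 100% = wells holding no yeast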
# NALP3 yeast inh = blocks the NALP3 inflammasome reconstituted in yeast; Yeast reconstituted NLRP3/ASC/caspase-1, beta-gal luminescence, 24 h; AID 2825; 0.39% of 330,000 active; inhibition, % at 10 µM;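 active means inhibition of 50% or more; inactive means inhibition below 50%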;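 further: plate controls were induced DMSO wells for no effect and uninduced yeast grown without galactose for full effect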
# TIM10 inh = TIM10 yeast growth inhibition | AID 463195 | S. cerevisiae TIM10 strain growth, BacTiter-Glo luminescence, 24 h | inhibition, % at 10 µM | 1.4% of 330,000 active;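 active means inhibition of 40% or more at the single tested concentration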;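 further: wild-type TIM10 isogenic control strain grown at permissive 25 °C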
# tim23-1 inh = tim23-1 yeast growth inhibition. S. cerevisiae tim23-1 growth, BacTiter-Glo luminescence, 24 h. inhibition, % at 20 µM. 1.3% of 330,000 active;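 active means growth inhibition of the mutant yeast at or above 50%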;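 further: temperature-sensitive mutant grown at 25 °C; plate controls were DMSO-treated mutant yeast for no effect and medium wells lacking yeast for full effect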
# NALP3 confirm = confirmation of NALP3 inhibitors in yeast. shares compounds with NALP3 yeast inh. yeast expressing human NALP3, luminescence. inhibition, % at 10 µM. 81% of 1,300 active; in the data active means inhibition above about 48%
# Casp1-ASC yeast = caspase-1-ASC yeast counter-screen hit; shares compounds with NALP3 yeast inh; yeast expressing Caspase-1-ASC, luminescence counter screen; inhibition, % at 10 µM; 66% of 1,000 active
# NALP3 retest = confirmation retest of NALP3 inhibitors in yeast; shares compounds with NALP3 yeast inh; yeast expressing human NALP3, luminescence read-out; inhibition, % at 10 µM; 53% of 1,000 active; AID 488794
# Numbers without * were called inactive; i = inactive; . = not tested or not shown. This is a sample that favours compounds with a hit; in the whole collection about 4.1% have one here. Unless noted, no stated cut-off is given here; in the data, active means inhibition above about 50%; inactive means the rest.
SMILES,NALP1 yeast inh,tim10-1 inh,NALP3 yeast inh,TIM10 inh,tim23-1 inh,NALP3 confirm,Casp1-ASC yeast,NALP3 retest
CC(=O)Nc1ccc(NC(=O)c2nc(-c3ccccc3)oc2C)cc1,3,14,24,9,14,.,.,.
Cc1csc(NC(=O)c2ccc(S(=O)(=O)N3CCN(C)CC3)cc2)n1,4,15,28,-17,6,.,.,.
CC(=O)c1ccc(S(=O)(=O)NCCCC(=O)N(C)Cc2ccc3c(c2)OCO3)cc1,.,1,9,-3,-5,.,.,.
CCn1c2ccc(C)cc2c2n[nH]c(=S)nc21,0,28,20,5,27,.,.,.
Cc1ccccc1NC(=O)Nc1ccccn1,13,-20,53*,-5,4,69*,47,33
COc1ccc(NC(=O)CSc2nc3scc(C)c3c(=O)[nH]2)cc1,1,3,13,-21,-7,.,.,.
CC(C)Nc1ncnc2c1cnn2-c1ccccc1,34,-26,58*,-18,25,65*,38,36
Cc1ccc(NC(=O)CN(C)C(=O)CCC(=O)c2cccs2)cc1,25,18,-1,-16,-2,.,.,.
CCc1cccc(NC(=O)c2cnn(-c3ccccc3)c2C)c1,15,-14,59*,-49,35,67*,57*,67*
O=C1S/C(=C\c2ccc(N3CCOCC3)o2)C(=O)N1Cc1c(F)cccc1Cl,0,34,37,23,21,.,.,.
Oc1ccc(N=Nc2nc(-c3ccccc3)c(-c3ccccc3)[nH]2)cc1,32,10,51*,22,32,62*,75*,50
Clc1ccccc1OCCn1cnc2ccccc21,30*,23,76*,-8,34,84*,79*,63*
Cn1c(CNC(=O)OC(C)(C)C)n[nH]c1=S,-3,10,4,-7,-2,.,.,.
O=C(N[C@@H](Cc1ccccc1)C(=O)N1CCN(S(=O)(=O)c2ccc(F)cc2)CC1)c1ccco1,.,17,13,3,26,.,.,.
COc1ccccc1NC(=O)N1CCC(c2nc3ccccc3o2)CC1,2,0,7,-3,2,.,.,.
O=C(Nc1ccccc1N1CCOCC1)c1ccccc1[N+](=O)[O-],-4,16,1,-6,11,.,.,.
COc1ccc(C(=O)C2CCCN(C(=O)Cn3nc(C)cc3C)C2)cc1F (stereo not given),i,-4,-4,-3,0,.,.,.
Cc1ccc(Nc2nc(N)c3ccccc3n2)cc1Cl,37,5,55*,25,44,65*,38,32
CCOc1ncnc2c1[nH]c1ccccc12,.,-58,61*,23,28,82*,.,.
CCCNc1nc(C)cc(-c2cc(C(=O)NC3CCCC3)on2)n1,3,-11,63*,-4,19,81*,51*,34
CC1(C)C[C@H](O)[C@@]23C[C@@H](OC2=O)[C@]2(C)C(=CCC4[C@@]5(C)CC[C@H](O)C(C)(C)C5CC[C@]42C)[C@@H]3C1 (stereo not given in full),.,8,51*,4,11,68*,41,41
Cc1ccc(-n2c(SCCN)nnc2-c2cccc(C)c2)cc1,.,11,78*,-13,13,78*,.,.
Brc1ccc(C2=Nc3cccc4cccc(c34)N2)o1,29,25,14,15,13,.,.,.
CCCCCc1nnc(NC(=O)OCCC)s1,28,24,54*,18,31,73*,57*,47
O=C(Nc1cccc(S(=O)(=O)N2CCOCC2)c1)c1ccc2ccccc2n1,.,27,-104,22,46,-2,.,.
SMILES,NALP1 yeast inh,tim10-1 inh,NALP3 yeast inh,TIM10 inh,tim23-1 inh,NALP3 confirm,Casp1-ASC yeast,NALP3 retest
Cc1cccc(-n2c(-c3ccco3)n[nH]c2=S)c1,6,16,1,3,18,.,.,.
CCC(O)(c1ccc(OC)cc1)C(CN1CCOCC1)c1ccccc1 (stereo not given),-4,8,11,23,30,.,.,.
C(=C\c1ccc2ccccc2n1)/c1ccccc1,.,-8,36,-2,25,.,.,.
CCCCCCCCCCCCOC(=O)C[N+](C)(C)C,.,30,54*,-41,19,46,59*,52*
N=c1c2c3c(sc2ncn1Cc1ccco1)CCCCC3,16,11,21,4,12,.,.,.
c1ccc(OCC2CCNCC2)nc1,0,6,4,-5,17,.,.,.
O=C(NNC(=S)NC(=O)c1ccc(Br)cc1)c1ccc([N+](=O)[O-])cc1,4,-2,53*,8,30,37,37,54*
O=S(=O)(Nc1cccc(S(=O)(=O)N2CCCCC2)c1)c1ccccc1F,.,11,-13,13,18,.,.,.
O=C(Nc1cccnc1)c1cc(-c2ccccc2)on1,-102,-10,50*,7,7,40,.,.
CCCCCCCNC(=O)C1(CC2CC(c3ccc(Cl)cc3)=NO2)CCN(C(=O)CCCCCBr)CC1 (stereo not given),4,17,-9,5,17,.,.,.
O=C(c1ccccc1)N1CCCCC(Sc2nnc3ccccn23)C1=O (stereo not given),8,-5,8,-11,2,.,.,.
CCOC(=O)C1=C(C)N(C)C(=S)NC1c1ccccc1Cl (stereo not given),11,8,2,21,17,.,.,.
COc1cc(C(=O)N=c2sccn2C)c([N+](=O)[O-])cc1OC,-3,3,13,11,4,.,.,.
c1ccc(-n2ncc3c(N4CCCCC4)ncnc32)cc1,11,12,60*,-8,43,61*,69*,61*
CC[C@H]1c2[nH]c3ccccc3c2C[C@@H]2C(=O)N(c3ccc(F)cc3)C(=O)N21,.,17,-2,10,20,.,.,.
CC(=O)OCC(=O)[C@H]1CC[C@H]2[C@@H]3CC=C4C[C@@H](O)CC[C@]4(C)[C@H]3CC[C@]12C,51,8,65*,14,26,77*,56*,48
Cc1nc2c3ccccc3nc(NNC(=O)CCC(=O)NCCN3CCN(c4ccccc4F)CC3)n2n1,32,18,52*,2,11,76*,54*,71*
COc1nc(Cl)cn(-c2ccc(C)cc2)c1=O,14,7,7,14,7,.,.,.
Cc1ccc(N2CCN(S(=O)(=O)c3cccs3)CC2C)cc1 (stereo not given),35,17,56*,7,46,57*,57*,50
O=S(=O)(c1cccc(Br)c1)N1CCN(CCc2ccccc2)CC1,-7,34,53*,-1,25,71*,52*,49
Cc1cccc(OCCCSc2nc3ccc(C)cc3[nH]2)c1,51,-29,50*,4,-18,53*,54*,42
CCCCCCCCCCS(=O)(=O)N/N=C/c1ccc(O)cc1,18,31,50*,21,-21,70*,44,47
O=C(Cn1ncn2c(cc3sccc32)c1=O)NC1CCCC1,-1,-5,-3,3,-13,.,.,.
CC(CN(C)Cc1ccccc1)OC(=O)C1COc2ccccc2O1 (stereo not given),0,17,10,7,11,.,.,.

# Screening results deposited in PubChem BioAssay by Sanford-Burnham Center for Chemical Genomics.
